The labels stand for the following.
B1: VH:VL chains; a variant is named by its letters at X, in order (parent)
chain 1: QVQLVQSGAEVKKPGASVKVSCKASGYTFTDYXMHWVRQAPGQGLEWMGXVNPNXXXTTYNQKFEGRVTMTTDTSTSTAYMELRSLRSDDTAVYYCARXNXLDXWGQGTTVTVSS
chain 2: DIQMTQSPSSLSASVGDRVTITCSVSSSVSSIYLHWYQQKPGKAPKLLIYSTSNLASGVPSRFSGSGSGTDFTLTISSLQPEDFATYYCQVYSGYPLTFGGGTKVEIK

The list shows a part of the results. No count for the full screen is at hand.

This assay covers variants of B1. The assay can be described thus: yeast display scFab, FACS + sequencing. The conditions noted are these: with MET. The essentials:
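Heavy-chain CDR mutant scFab yeast surface library, enriched by two magnetic rounds on HGFR-Fc-coated Protein A beads and then by FACS. Cells were labelled with 1 nM HGFR-Fc in PBSB with 1% milk and anti-Myc for 3 h at room temperature, and the top 50% antigen-positive cells were gated. Round-3 sorted and input populations were deep sequenced in two replicates. Antigen binding call: positive if a sequence occurred in both antigen-positive samples, negative if it occurred only in input.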
On to SAGEGDVY, for which the antigen binding call is given as “no binding”.
With FAKEGFWD, the antigen binding call is “no binding”.
With VRERGDGV the entry was “no binding”; with VRTRSSGV, “binds”.
To VRTADVGV belongs “no binding”.
As for VRTRGSGV, the antigen binding call is “binds”.
As for VETRSSSV, the antigen binding call was “no binding”.
To VETEGSGV belongs “no binding”; to DGGTNAGD, “no binding”; to YTEKGVGV, “no binding”.
To YREKGSSA belongs “binds”.
To YTTGGSSA belongs “no binding”; to YRTGGSSV, “binds”; to DREEGSSA, “no binding”.
YREKGSSV: the antigen binding call is “binds”.
With DATGGSSV the entry was “no binding”; with VAEKGSSA, “no binding”; with DTKRTAVA, “no binding”.
To ATTKSAGD belongs “no binding”; to YRGKDVGV, “binds”.
With DREEGVGV the entry was “no binding”.
For the variant DARGGFGV, the antigen binding call is on record as “no binding”.
To YRRGGAGV belongs “binds”.
To YRRGGFGV belongs “binds”; to YRRGGVGV, “binds”.
Regarding YRRGSVGV, the antigen binding call is reported as “no binding”.
As to VEGGGDVV, the antigen binding call is listed as “no binding”.
With SEEEGASV the entry was “no binding”; with YKAGGAWD, “binds”; with YAARGAWD, “no binding”.
With YKARGAWD the entry was “binds”; with YKARGSLV, “binds”.
To YKGRGSLY belongs “binds”; to SKERGSLV, “no binding”.
DKEGGSLV: the antigen binding call is “no binding”.
With YKARGSLY the entry was “binds”.
YKGRAALY: the antigen binding call is “no binding”.
To YKGRGALY belongs “binds”; to ATGRADWA, “no binding”.
With VTETGDSV the entry was “no binding”; with YTGEDDVY, “no binding”.
As to YRGKAAGD, the antigen binding call is “binds”.
To YTGTSAGD belongs “no binding”; to YAGKSAGD, “no binding”.
With YRGKASGD the entry was “binds”.
With FRRRGAWA the entry was “binds”; with YRRRGYWA, “binds”.
For YRRRGAWA, the antigen binding call was “binds”.
With YRRRGSWA the entry was “binds”; with FRRKDDWA, “no binding”.
To ATGEDDVY belongs “no binding”; to DEGGTDGY, “no binding”; to FARKGDGV, “no binding”.
Take SARRGDWA: the antigen binding call is recorded as “no binding”.
With YRRRGVWA the entry was “binds”.
Regarding YRRRGDWA, the antigen binding call is given as “binds”.
With YRREGDWA the entry was “no binding”.
With DATGGDGV the entry was “no binding”; with FRRRGAAD, “binds”.
Regarding FRRRGALD, the antigen binding call is “binds”.
To FRRGGSAF belongs “binds”; to FAGRGALD, “no binding”.
With FARGGDAV the entry was “no binding”; with FRRRGAVD, “binds”.
With FARKSYGA the entry was “no binding”; with AETKGDGV, “no binding”; with YGTATFLV, “no binding”.
For the variant VRTKDFSY, the antigen binding call is listed as “no binding”.
With FGATSFSV the entry was “no binding”; with FAGGDYGS, “no binding”.
To DTAGDAVV belongs “no binding”.
To YRRRGSAD belongs “binds”.
Regarding FRRGGSAD, the antigen binding call is recorded as “binds”.
To FARGGSAD belongs “no binding”.
With FRRRGSAD the entry was “binds”; with DARGGSAD, “no binding”; with YRAGDSVD, “binds”.
With YRRKGSVD the entry was “binds”.
On to YRAKGSVD, for which the antigen binding call is given as “binds”.
In the case of DRAGDSVD, the antigen binding call is listed as “no binding”.
Take YKTGNDVA: the antigen binding call is on record as “no binding”.
To YKGKGAVA belongs “binds”; to YKGKGSVV, “binds”.
Turning to VKGAGSVV, the antigen binding call is reported as “no binding”.
To YKTRSAVA belongs “binds”.
To FKGRGAVD belongs “binds”; to YAGTGAVA, “no binding”; to SKGKGAVA, “no binding”.
To FKGKGAVA belongs “no binding”; to YTTGGAVA, “no binding”.
With DTKAASWA, the antigen binding call is given as “no binding”.
Turning to YKGKGSVA, the antigen binding call is recorded as “binds”.
To FKGEGDVA belongs “no binding”; to FKAGGAVA, “binds”.
With AATGSAWA the entry was “no binding”; with DRGGSAGD, “binds”; with DRAGGAGD, “binds”.
With DRTTNAGD the entry was “no binding”; with DRGRDAGD, “no binding”; with DAGGGAGD, “no binding”.
FRGGSAVD: the antigen binding call is given as “binds”.
To DAGEAAGD belongs “no binding”; to DRGEGAGD chain 1 G42D, “binds”.
To VRGGSDVD belongs “no binding”.
To DAARGAGD belongs “no binding”; to DKGGAAGD, “no binding”.
For the variant FAGRDVGV, the antigen binding call is “no binding”.
To SGKGGSAY belongs “no binding”.
In the case of FRGGSAGD, the antigen binding call was “binds”.
With FRKGSAVD the entry was “binds”; with FRGADFGD, “no binding”; with FTGGAAGD, “no binding”.
With DAGGADAY the entry was “no binding”; with FTGGASGV chain 1 V111I, “no binding”.
To VKGRGASV belongs “binds”; to VEGTSASV, “no binding”.
With YKAGDVSV, the antigen binding call is “no binding”.
To VKGRAFSV belongs “no binding”; to YKAKGASV, “binds”.
To YEGGGFSV belongs “no binding”.
With YGGGGASV the entry was “binds”.
As to YKGRGASV, the antigen binding call is reported as “binds”.
To YGGGGDVV belongs “no binding”; to SEEGTDWY, “no binding”.
Take DAGGAAAD: the antigen binding call is “no binding”.
With YEGTGAGA the entry was “no binding”; with VKGRSDWV, “no binding”; with YKGRGASA, “binds”.
For YKRRSASA, the antigen binding call is on record as “binds”.
With FKRRSVGA the entry was “no binding”; with YAGRGDSA, “no binding”; with VKGRSFLV, “no binding”.
For the variant YKGRGASD, the antigen binding call was “binds”.
To YAGRGASA belongs “no binding”.
With YKGRSASV the entry was “binds”.
To VERGTYGV belongs “no binding”.
As to AKTKSDWV, the antigen binding call is on record as “no binding”.
In the case of VTTRDDSD, the antigen binding call is given as “no binding”.
With VAGTGDWY the entry was “no binding”; with DTEGDAGD, “no binding”; with VTGESDWY, “no binding”.
With FRGKGFGV the entry was “no binding”.
To FRGGGSGV belongs “binds”; to FRGKGSGV, “binds”; to FRGEGALV, “binds”.
As for VTGEGALV, the antigen binding call was “no binding”.
With FRGEGFSV the entry was “no binding”; with FRGGGFVV, “no binding”.
With FRKGGSGV the entry was “binds”; with FRGGGVGV, “binds”.
On to FAGEGAGV, for which the antigen binding call is recorded as “no binding”.
In the case of VRGGGVGV, the antigen binding call is on record as “no binding”.
To FRGEGSGV belongs “binds”; to FRGGSSGV, “binds”; to ARGEGSGV, “no binding”.
With FKGGNVGV, the antigen binding call was “no binding”.
For STEGGSVY, the antigen binding call is “no binding”.
To SKTKSDWA belongs “no binding”; to SGEGGAVA, “no binding”; to DEAGGDGY, “no binding”.
With YRKESAVY the entry was “binds”; with YRRGDSLY, “binds”.
With YRRGSSLY the entry was “binds”.
As for YRRGSALY, the antigen binding call is “binds”.
Turning to FARKSDSS, the antigen binding call is on record as “no binding”.
As for DKKKDVVF, the antigen binding call is “no binding”.
To FKTAGSAV chain 1 R67H belongs “no binding”.
With YRRGSYVY the entry was “no binding”; with YRRGSAVY, “binds”.
As to ATGGAALD, the antigen binding call is on record as “no binding”.
With YRKGSSAA the entry was “binds”.
To YRKGGSAA belongs “binds”; to VAEEDAGY, “no binding”; to DARGAYLV, “no binding”.
To YRGKAFGV belongs “binds”.
YRAGDFGV: the antigen binding call was “no binding”.
With YRGKAAGV the entry was “binds”; with YTGTSAGV, “no binding”.
As for YKGRSAVY, the antigen binding call was “no binding”.
With VKAASAVY the entry was “no binding”; with VAEGDAAD, “no binding”.
To YRARGAAY belongs “binds”.
Regarding FRARGAAY, the antigen binding call is given as “binds”.
For the variant VRARGAAD, the antigen binding call is on record as “binds”.
To YKARGAVY belongs “binds”; to VTGTGAAD, “no binding”.
To DRRANFLY belongs “no binding”; to DREEGDGS, “no binding”; to VEGTSAAY, “no binding”.
With DKATGDAY the entry was “no binding”; with VRARGAAY, “binds”.
With YKARGAAY, the antigen binding call is listed as “binds”.
To FRRTDFVA chain 1 C22Y belongs “no binding”; to ARGRSDVA, “no binding”; to ARRRGAAA, “binds”.
With ARGRGSAA the entry was “binds”; with AETKGAAA, “no binding”.
To ARGRGSVA belongs “binds”.
Regarding ARKTGAGA, the antigen binding call was “no binding”.
Consider AEEEGSAA, for which the antigen binding call is “no binding”.
With ARRRGSAA the entry was “binds”.
For the variant VETTDSWV, the antigen binding call is recorded as “no binding”.
To VAERSFGV belongs “no binding”; to VEEAAAGV, “no binding”; to FTRESFAA, “no binding”.
With ARAGSAWA the entry was “no binding”.
With ARAGGAAA the entry was “binds”; with ARAGDAVA, “no binding”; with SKGKGAGD, “binds”.
As for SKGRGAGS, the antigen binding call is “binds”.
In the case of SKGKGAGF, the antigen binding call is reported as “binds”.
As for YKGKGAGF, the antigen binding call was “binds”.
For the variant YKGKGFGF, the antigen binding call is recorded as “no binding”.
With SKGRSDVF the entry was “no binding”; with DAGKGAGD, “no binding”.
Regarding YKGKGSGF, the antigen binding call is reported as “binds”.

Values taken from the emibetuzumab library of Makowski et al. (2022).
